Measurements: PubChem BioAssay (NCATS)
Inconclusive results are not listed. A call without a number means that no potency is given here. A number with no mark means an inactive call. Calls of active or inactive are those of the source. The call rests on the fitted dose curve; in most records, active means well fitted curve in the direction sought with a large enough effect; inconclusive means small, poorly fitted or top-dose-only effect, or another doubt; inactive means no such curve, though single readings can be large; an effect the other way counts as inactive or inconclusive.

Legend:
[1] = system: Hek293T; test: Primary qHTS to identify gynecologic anti-cancer compounds using libraries of approved drugs and bioactive compounds (AID 1345084); details: Gynecologic cancer cell panel viability, ATPlite luminescence, 48 h, control line for the selectivity index; series mostly up to 57.5 µM; further: nearly all actives have a fitted effect of over 55% in size
Outline: (§1)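 Luminescence from the ATPlite ATP-monitoring reagent indicates viable cell number; lower signal means cytotoxicity. Cells received compound 16 h after seeding and were exposed for 48 h across five concentrations.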

[2] = system: JEG-3; test: as above; details: Gynecologic cancer cell panel viability, ATPlite luminescence, 48 h; series mostly up to 57.5 µM
Outline: as §1

[3] = system: OV90; test: as above; details: Gynecologic cancer cell panel viability, ATPlite luminescence, 48 h; series mostly up to 57.5 µM
Outline: as §1

[4] = system: PA-1; test: as above; details: Gynecologic cancer cell panel viability, ATPlite luminescence, 48 h; series mostly up to 57.5 µM
Outline: as §1

[5] = system: SKOV3; test: as above; details: Gynecologic cancer cell panel viability, ATPlite luminescence, 48 h; series mostly up to 57.5 µM
Outline: as §1

[6] = system: Tov-21-G; test: as above; details: Gynecologic cancer cell panel viability, ATPlite luminescence, 48 h; series mostly up to 57.5 µM
Outline: as §1

[7] = system: Tov112D; test: as above; details: Gynecologic cancer cell panel viability, ATPlite luminescence, 48 h; series mostly up to 57.5 µM
Outline: as §1

[8] = Drug repurposing screens with cells derived from glioblastoma tumor samples (AID 1345199); details: GBM patient neurospheres viability, ATP luminescence, 48 h; further: nearly all actives have a fitted effect of over 40% in size; further: potency means the concentration at half of the fitted maximal effect
Outline: (§2)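 Primary testing used CD133+ neurospheres from four GBM patients, seven concentrations, 48 h exposure and ATP-based viability; confirmation added three slower-growing patient lines.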

[9] = system: astro; test: as above; details: viability, ATP luminescence, 48 h; series mostly up to 45.9 µM
Outline: as §2

[10] = at 45.9 µM (top of the series), tumour line B
[11] = at 45.9 µM (top of the series), tumour line D
[12] = at 46 µM (top of the series), tumour line A
[13] = at 46.1 µM (top of the series), tumour line C
[14] = at 20 µM (top of the series), tumour line C
[15] = at 21.2 µM (top of the series), tumour line B
[16] = at 21.2 µM (top of the series), tumour line D
[17] = at 21.3 µM (top of the series), tumour line A

Structure (SMILES) | outcome [1] | outcome [2] | Potency [3] | outcome [4] | outcome [5] | outcome [6] | outcome [7] | activity, negative = cell killing [8, 10] [%] | activity, negative = cell killing [8, 11] [%] | activity, negative = cell killing [8, 12] [%] | activity, negative = cell killing [8, 13] [%] | outcome [9] | activity, negative = cell killing [8, 14] [%] | activity, negative = cell killing [8, 15] [%] | activity, negative = cell killing [8, 16] [%] | activity, negative = cell killing [8, 17] [%] | Potency ([8]; tumour line A)
CC(=O)OC[C@H]1O[C@@](COC(C)=O)(O[C@H]2O[C@H](COC(C)=O)[C@@H](OC(C)=O)[C@H](OC(C)=O)[C@H]2OC(C)=O)[C@@H](OC(C)=O)[C@@H]1OC(C)=O | inactive | inactive | inactive | inactive | inactive | inactive | inactive | -8.85 | -9.16 | -28.7 | 2.01 | inactive |  |  |  |  | 
O=C1c2ccccc2C(=O)C1c1ccc(Br)cc1 | inactive | inactive | inactive | inactive | inactive | inactive | inactive | -20.2 | -25.8 |  | -18.3 |  |  |  |  |  | 
CCOC(=O)[C@H](CCc1ccccc1)N[C@@H](C)C(=O)N1CCC[C@H]1C(=O)O | inactive | inactive | inactive | inactive | inactive | inactive | inactive | -10.1 | -16.5 | -13.8 | -21.6 |  |  |  |  |  | 
C[C@@H]1CCC[C@H](C)N1 | inactive | inactive | inactive | inactive | inactive | inactive | inactive |  |  |  |  | inactive | -13.9 | -3.64 | -2.57 | -18 | 
CCN(CC)CCOC(=O)C(c1ccccc1)c1ccccc1 | inactive | inactive | inactive | inactive | inactive | inactive | inactive | -13.3 | -3.55 | -25.1 | -20.1 | inactive |  |  |  |  | 
O=C(NCN1CCOCC1)c1cnccn1 | inactive | inactive | inactive | inactive | inactive | inactive | inactive | -3.93 | -22.6 | -8.03 | -4.53 | inactive |  |  |  |  | 
COc1cc(O)cc(O)c1 | inactive | inactive | inactive | inactive | inactive | inactive | inactive | -0.182 | -4.84 | -38.5 | -3.31 | inactive |  |  |  |  | 
CN1C[C@@H]2C[C@H]1CN2c1cc2c(cc1F)c(=O)c(C(=O)O)cn2C1CC1 | inactive | inactive | inactive | inactive | inactive | inactive | inactive | 4.99 | -9.88 | -19.7 | 3.73 | inactive |  |  |  |  | 
CC(C)(C)C(=O)OCOC(=O)[C@@H]1N2C(=O)[C@@H](NC(=O)[C@H](N)c3ccccc3)[C@H]2SC1(C)C | inactive | inactive | inactive | inactive | inactive | inactive | inactive |  |  |  |  | inactive | 0.2 | -3.35 | -17.5 | -4.53 | 
O=C(O)CCC(=O)O | inactive | inactive | inactive | inactive | inactive | inactive | inactive | -11.8 | -1.31 | -19 | 36.7 | inactive |  |  |  |  | 
O=C(NCCCN1CCOCC1)c1ccc(Cl)cc1 | inactive | inactive | inactive | inactive | inactive | inactive | inactive | -1.61 | -16.9 | -28.4 | -13.2 | inactive |  |  |  |  | 
CCOc1cc(NC(C)=O)ccc1C(=O)OC | inactive | inactive | inactive | inactive | inactive | inactive | inactive | -7.75 | -29.2 | -29.3 | 2.82 | inactive |  |  |  |  | 
C=CCSCC1Nc2cc(Cl)c(S(N)(=O)=O)cc2S(=O)(=O)N1 (stereo unspecified) | inactive | inactive | inactive | inactive | inactive | inactive | inactive | -4.84 | -16.7 | -17.1 | -16.4 | inactive |  |  |  |  | 
O=C(O)c1ccccc1C(=O)Nc1ccc(S(=O)(=O)Nc2nccs2)cc1 | inactive | inactive | inactive | inactive | inactive | inactive | inactive | -6.87 | -3.34 | -31.1 | 1.95 | inactive |  |  |  |  | 
O=c1[nH]c(=O)c2ccccc2o1 | inactive | inactive | inactive | inactive | inactive | inactive | inactive | -11 | -4.94 | -29.8 | -24.8 | inactive |  |  |  |  | 
CCS(=O)(=O)CCn1c([N+](=O)[O-])cnc1C | inactive | inactive | inactive | inactive | inactive | inactive | inactive |  |  |  |  | inactive | -12.4 | -11.3 | 3.43 | -20.5 | 

Structure (SMILES) | outcome [1] | outcome [2] | Potency [3] | outcome [4] | outcome [5] | outcome [6] | outcome [7] | activity, negative = cell killing [8, 10] [%] | activity, negative = cell killing [8, 11] [%] | activity, negative = cell killing [8, 12] [%] | activity, negative = cell killing [8, 13] [%] | outcome [9] | activity, negative = cell killing [8, 14] [%] | activity, negative = cell killing [8, 15] [%] | activity, negative = cell killing [8, 16] [%] | activity, negative = cell killing [8, 17] [%] | Potency ([8]; tumour line A)
CCN(CC)CCc1nc(-c2ccccc2)no1 | inactive | inactive | inactive | inactive | inactive | inactive | inactive |  |  |  |  | inactive | -35.3 | 0.0715 | 5.97 | -18.4 | 
CC1(C)S[C@@H]2[C@H](N=CN3CCCCCC3)C(=O)N2[C@H]1C(=O)O | inactive | inactive | inactive | inactive | inactive | inactive | inactive | 0.648 | 9.1 | -11.3 | -4.3 | inactive |  |  |  |  | 
COc1ccc(C(=O)N2CCN(CC(=O)N3CCOCC3)CC2)cc1 | inactive | inactive | inactive | inactive | inactive | inactive | inactive | -0.665 | -14.5 | -23.3 | -11.4 | inactive |  |  |  |  | 
CCOc1ccc(C(=O)OCCN(CC)CC)cc1 | inactive | inactive | inactive | inactive | inactive | inactive | inactive | -7.64 | -13.5 | -29 | -17.9 | inactive |  |  |  |  | 
O=c1[nH]cnc2nc[nH]c12 | inactive | inactive | inactive | inactive | inactive | inactive | inactive | -0.606 | 15.6 | -28.5 | -12.9 | inactive |  |  |  |  | 
COc1ccc(-c2cc(=O)c3c(O)cc(O[C@@H]4O[C@H](CO[C@@H]5O[C@@H](C)[C@H](O)[C@@H](O)[C@H]5O)[C@@H](O)[C@H](O)[C@H]4O)cc3o2)cc1O | inactive | inactive | inactive | inactive | inactive | inactive | inactive | -6.79 | 0.355 | -29.8 | 3.81 | inactive |  |  |  |  | 
CCCNC(C)C(=O)Nc1c(C)csc1C(=O)OC (stereo unspecified) | inactive | inactive | inactive | inactive | inactive | inactive | inactive |  |  |  |  | inactive | 8.39 | -2.83 | -13.6 | -41.7 | 
C[N+]1(C)CCCC(OC(=O)C(O)(c2ccccc2)c2ccccc2)C1 (stereo unspecified) | inactive | inactive | inactive | inactive | inactive | inactive | inactive |  |  |  |  | inactive | -3.92 | -7.65 | 4.26 | -24.7 | 
CN/C(=C\[N+](=O)[O-])NCCSCc1csc(CN(C)C)n1 | inactive | inactive | inactive | inactive | inactive | inactive | inactive |  |  |  |  | inactive | -1.68 | 0.685 | -13.3 | -19.6 | 
COc1ccccc1OCC(O)CO (stereo unspecified) | inactive | inactive | inactive | inactive | inactive | inactive | inactive |  |  |  |  | inactive | 14.1 | -4.78 | -22.3 | -18.5 | 
C[C@@H]1O[C@@H](OC[C@H]2O[C@@H](Oc3c(-c4ccc(O)c(O)c4)oc4cc(O)cc(O)c4c3=O)[C@H](O)[C@@H](O)[C@@H]2O)[C@H](O)[C@H](O)[C@H]1O | inactive | inactive | inactive | inactive | inactive | inactive | inactive | -2.66 | 3.42 | -16.5 | -1.98 | inactive |  |  |  |  | 
CCCCCCCCCCC(CO)CCCCCCCC (stereo unspecified) | inactive | inactive | inactive | inactive | inactive | inactive | inactive | -11.9 | -0.979 |  | 14 | inactive |  |  |  |  | 25.1 µM (active)
CC(=O)N(CC(O)CN(C(C)=O)c1c(I)c(C(=O)NCC(O)CO)c(I)c(C(=O)NCC(O)CO)c1I)c1c(I)c(C(=O)NCC(O)CO)c(I)c(C(=O)NCC(O)CO)c1I (stereo unspecified) | inactive | inactive | inactive | inactive | inactive | inactive | inactive |  |  |  |  | inactive | 4.37 | -1.18 | 15.1 | -9.07 | 
CC(C)C[C@@H](N)C(=O)O | inactive | inactive | inactive | inactive | inactive | inactive | inactive | 3.77 | 29.1 | 14.9 | -0.0622 | inactive |  |  |  |  | 
O=C(/C=C/c1ccccc1)OCc1ccccc1 | inactive | inactive | inactive | inactive | inactive | inactive | inactive | -5.75 | -8.15 | -17.7 | -14.4 | inactive |  |  |  |  | 
COc1ccccc1OC(=O)Oc1ccccc1OC | inactive | inactive | inactive | inactive | inactive | inactive | inactive | -6.75 | -3.45 | -34.8 | -5.39 | inactive |  |  |  |  | 
